# Source: PubChem BioAssay
# In the library only some 1.5% were active in any assay of this set; here they are far more common.
# ARNT-TACC3 inh = ARNT/TACC3 interaction disruption | Q9Y6A5 | AlphaScreen His-ARNT PAS-B/GST-TACC3 binding, luminescence; TACC3 fragment carries E629A point mutation | inhibition, % at 9.99 µM | 390,000 tested, 0.66% active;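 active = mean inhibition of replicates at least 50% and at least half of replicates each reaching 50%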;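 note: 0% = complete ARNT plus TACC3 wells and 100% = ARNT alone without TACC3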
# AI-2 QS mod = modulates the Vibrio harveyi AI-2 quorum sensing system; 300,000 tested, 0.4% active; Vibrio harveyi JMH597 AI-2 luminescence/OD600 ratio, 9 h; active compounds read low; strain lacks LuxN and CqsS sensors; 0 = neutral-control median; activity change, % at 7.5 µM; in the data active = activity change below about -75%, passing the limit was not always enough;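 note: luminescence divided by OD600 gain over 9 h not by final OD600 alone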
# HGIII-sPLA2 inh = Inhibits HGIII-sPLA2 liposome hydrolysis, primary screen. QFRET BODIPY PC-A2 liposome hydrolysis, fluorescence. 370,000 tested, 0.56% active. inhibition, % at 12.2 µM. Q9NZ20;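 active = inhibition above mean plus 3 SD of compounds lying within the high and low control bounds, cut at about 19% in these data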;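 note: 0% = median of test compound wells and 100% = no enzyme DMSO wells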
# Target sequence (Q9NZ20 whole entry, looked up): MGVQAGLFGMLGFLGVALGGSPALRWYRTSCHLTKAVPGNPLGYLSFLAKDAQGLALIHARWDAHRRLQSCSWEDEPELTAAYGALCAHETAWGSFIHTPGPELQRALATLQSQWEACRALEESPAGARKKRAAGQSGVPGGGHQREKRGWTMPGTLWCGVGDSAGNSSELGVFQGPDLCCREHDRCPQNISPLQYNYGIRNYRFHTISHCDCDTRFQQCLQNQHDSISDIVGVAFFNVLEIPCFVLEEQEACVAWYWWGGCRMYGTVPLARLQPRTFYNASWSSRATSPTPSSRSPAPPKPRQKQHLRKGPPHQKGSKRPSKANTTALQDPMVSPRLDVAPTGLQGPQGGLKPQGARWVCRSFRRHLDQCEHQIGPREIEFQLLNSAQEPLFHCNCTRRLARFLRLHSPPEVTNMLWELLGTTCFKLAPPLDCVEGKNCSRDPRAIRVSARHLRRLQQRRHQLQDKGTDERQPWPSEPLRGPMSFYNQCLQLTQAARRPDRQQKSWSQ
# Rin1-Abl PPI inh = inhibitors of human Rin1-Abl protein interaction; P00519+Q13671; TR-FRET Rin1/Abl binding, biochemical; inhibition, % at 7.35 µM; 360,000 tested, 0.4% active; in the data active = inhibition above about 5%, passing the limit was not always enough
# hGIII sPLA2 conf = human GIII-sPLA2 inhibition, confirmation. shares compounds with HGIII-sPLA2 inh. recombinant hGIII-sPLA2, BODIPY PC-A2 QFRET fluorescence. inhibition, % at 12.2 µM. 2,000 tested, 34% active;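 active = mean inhibition across triplicates above the hit cutoff set in the earlier primary screen, cut at about 19% in these data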;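 note: 0% = enzyme with DMSO and 100% = DMSO wells lacking enzyme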
# 535nm interf = optically interferes with 535nm fluorescence in sPLA2 counter-screen; shares compounds with HGIII-sPLA2 inh; BODIPY FL product fluorescence interference, QFRET; inhibition, % at 12.2 µM; 2,000 tested, 8.5% active; AID 743282;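 active = average inhibition above the solvent-only control mean plus 3 SD, cut at about 6% in these data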;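 note: 0% = DMSO with substrate plus product and 100% = DMSO with substrate alone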
# 535nm interf DR = 535nm optical interference dose response, HGIII-sPLA2 counter-screen; BODIPY FL product fluorescence interference, cell-free; shares compounds with HGIII-sPLA2 inh; 240 tested, under 10 active; AID 743455; IC50, µM;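 active = IC50 at or below 10 µM; inactive = IC50 above 10 µM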
# Starred values were filed as active, the others as inactive; ? = inconclusive; . = no result shown.
SMILES,ARNT-TACC3 inh,AI-2 QS mod,HGIII-sPLA2 inh,Rin1-Abl PPI inh,hGIII sPLA2 conf,535nm interf,others
S=C(NCCc1ccccc1)N/N=C/c1cccc(Cl)c1Cl,-17,23,0,-3,.,.,
O=C(/C=C/c1ccc(Br)cc1)NCc1cccs1,-3,-31,-9,0,.,.,
O=C(/C=C/c1ccccc1)NNC(=O)c1cccc(Cl)c1,-8,-4,-4,-3,.,.,
C=CCN=C1NC(c2ccc(F)cc2)C(C(=O)OC)=C(C)N1C (stereo not drawn),.,.,23*,.,6,-10,
S=c1[nH]nc(Cc2ccccc2)n1-c1ccc(Cl)cc1,-5,-13,20*,-1,21*,2,
COc1ccc(C(=O)NNC(=O)c2ccc3ccccc3c2O)cc1,-12,24,-2,-2,.,.,
Cc1ccc(S(=O)(=O)N(C)C[C@H]2Oc3ccc(NC(=O)Nc4ccc(C(F)(F)F)cc4)cc3C(=O)N([C@@H](C)CO)C[C@H]2C)cc1,6,.,.,.,.,.,
CN(C)C(=O)C[C@H]1CC[C@@H]2[C@H](COc3ccc(NC(=O)C4CC4)cc3C(=O)N2C)O1,3,.,.,.,.,.,
CC1Cc2ccccc2N1c1ncnc(N)c1[N+](=O)[O-] (stereo not drawn),1,17,16,-5,.,.,
CCCC#Cc1cnc2c(c1)C(=O)N([C@H](C)CO)C[C@H](C)[C@H](CN(C)C(=O)c1cccnc1)O2,-11,.,.,.,.,.,
Cc1cccc(S(=O)(=O)N2CC[C@H]3[C@@H](CO)N(C)c4ccc(-c5cccc(C#N)c5)cc4[C@H]32)c1,-6,.,.,.,.,.,
C[C@@H]1CN([C@H](C)CO)C(=O)c2cccc(NC(=O)C3CCCCC3)c2O[C@@H]1CN(C)S(=O)(=O)c1cccs1,-3,.,.,.,.,.,
COc1ccc(-n2c(-c3cc(-c4ccccc4)sc3N)n[nH]c2=S)cc1,-8,.,27*,0,21*,10*,
CC(=O)N/N=C/c1c(C)[nH]n(-c2ccccc2)c1=O,.,11,12,1,.,.,
O=C1c2ccccc2C(=O)c2c1ccc1c(=O)n(-c3ccccc3)[nH]c21,1,17,26*,-1,20*,-2,
COc1ccc(CCc2nc(-c3ccc(-n4cccc4)cc3)no2)cc1,-10,32,-2,2,.,.,
CNC(=O)C[C@@H]1CC[C@@H]2[C@H](COC[C@H](O)CN2Cc2ccccc2F)O1,-1,.,.,.,.,.,
Clc1ccccc1-c1nc(/C=N/N2CCOCC2)c2ccccn12,11,12,-1,2,.,.,
CCOC(=O)c1sc(=S)n(C)c1NC(=O)c1ccccc1C,17,23,24*,-1,5,-6,
O=C(c1ccc(NC(=S)Nc2ccc(Cl)c(Cl)c2)cc1)N1CCCC1,-3,21,20*,-4,6,-3,
Cc1ccccc1C(=O)N/N=C/c1ccccn1,12,16,-2,2,.,.,
N/C(=N\OC(=O)COc1ccc(Cl)cc1)c1cccnc1,-4,?,10,-2,.,.,
O=C1NC(c2cccc3ccccc23)Nc2ccccc21 (stereo not drawn),-9,.,-2,-1,.,.,
COc1ccc(-c2cnc3c(c2)C(=O)N([C@H](C)CO)C[C@H](C)[C@H](CN(C)Cc2ccc(F)cc2)O3)cc1,8,.,.,.,.,.,
FC(F)(F)c1cccc(N2CCN(C3CC4CCC3C4)CC2)c1 (stereo not drawn),-9,27,20*,4,15,-11,
SMILES,ARNT-TACC3 inh,AI-2 QS mod,HGIII-sPLA2 inh,Rin1-Abl PPI inh,hGIII sPLA2 conf,535nm interf,others
O=c1c(-c2n[nH]c(=S)n2-c2ccccc2)cccn1Cc1cccc(Cl)c1,-7,39,22*,-2,22*,-1,
CCN(CC)C(=O)CNC(=S)N(CCCN1CCOCC1)Cc1cccs1,0,7,20*,5,3,-11,
O=C(N[C@H]1CC[C@H](CCNS(=O)(=O)c2ccc(Cl)cc2)O[C@H]1CO)c1cccnc1,-1,.,.,.,.,.,
Cc1ccc(NC(=O)C2CCCO2)cc1[N+](=O)[O-] (stereo not drawn),-4,23,20*,-2,1,-2,
N#C[C@H]1[C@@H](c2ccccc2)[C@@H](CO)N1C(=O)Cc1ccccn1,6,.,.,.,.,.,
COc1ccc(N2CCN(C(c3cccs3)C(C)NC(=O)c3ccc4c(c3)OCO4)CC2)cc1 (stereo not drawn),1,21,22*,-3,2,-14,
CCOCCCNC(=O)C1CCN(C(=O)N(C)C)CC1,2,14,20*,-2,-1,-5,
COc1ccc(OC)c(NC(=O)COC(=O)CCCN=C2NS(=O)(=O)c3ccccc32)c1,0,.,20*,2,6,-13,
CC(C)c1ccc(C2NC(=S)NC3=C2C(=O)CCC3)cc1 (stereo not drawn),3,2,24*,-5,18,-3,
Fc1ccc(NC(=S)Nc2nccs2)cc1,-1,-6,23*,-1,28*,-3,535nm interf DR=>122
O=C(CSc1nc2ccccc2c(=O)n1-c1ccc(SC(F)F)cc1)Nc1ccc(N2CCOCC2)cc1,-16,-5,21*,0,5,-8,
C[C@@H]1CN([C@H](C)CO)C(=O)c2cc(-c3ccc(F)cc3)cnc2O[C@H]1CN(C)C(=O)CN(C)C,2,.,.,.,.,.,
Cc1ccccc1-n1c(=S)[nH]c2nc3c(cc2c1=O)COC(C)(C)C3,-7,6,20*,-1,4,-4,
Cc1ccc(-n2c(=S)[nH]c3nc4c(cc3c2=O)COC(C)(C)C4)cc1,-30,29,-4,-1,.,.,
COc1ccc2cc(C3(C)NC(=O)N(CC(=O)Nc4c(C)n(C)n(-c5ccccc5)c4=O)C3=O)ccc2c1 (stereo not drawn),-6,-7,21*,-2,-1,-22,
CCOC1(c2ccccc2)OC(=O)c2ccccc21 (stereo not drawn),-8,-8,22*,-1,0,-5,
CCNC(=S)NNC(=O)CSc1nc2ccccc2c(=O)n1-c1ccc(Cl)cc1,.,.,32*,.,25*,4,
